Assay results: PubChem BioAssay AID2685 (National Center for Advancing Translational Sciences (NCATS), 2010)
Where “and” joins values, the source holds several entries; their conditions need not be identical. Equal entries are not always repeated. The whole screen tested about 320,000 compounds, of which about 2,100 (0.66%) were called active. Roughly 53% stayed inconclusive and do not appear here. The sample holds actives, similar compounds and a random draw of the others, so the mix is not that of the screen. The call rests on the fitted dose curve; in most records, active means well fitted inhibition curve with a large enough effect in the signal ratio, with a control signal flat (not every such curve was filed as active); inconclusive means small, poorly fitted or top-dose-only effect, or effect the other way, or a change in a side signal; inactive means flat fitted curve, though single readings scatter; the % refers to the signal ratio.

assay: qHTS Assay for Lipid Storage Modulators in Drosophila S3 Cells; conditions: BODIPY lipid droplet fluorescence, 18-24 h, cells fed with added oleic acid; cell number change: measured here: cell count max response; series mostly up to 46.1 µM; lipid storage change, negative = inhibition: at the top concentration;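 on cell number change: cells counted by Cell Tracker Red CMTPX staining in the red channel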; on lipid storage change, negative = inhibition: on the % scale 0 is the no-effect control and ±100 the full control effect
Method in brief: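 Drosophila S3 cells got compounds at several concentrations plus oleic acid (400 uM solution). Laser-scanning cytometry with 488 nm excitation read lipid droplets at 500-530 nm and cells at 575-640 nm. Percent activity was relative to 20 uM Triacsin C.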
Potency means the concentration at half of the fitted maximal effect.

| SMILES | outcome | lipid storage change, negative = inhibition | cell number change | Potency |
| --- | --- | --- | --- | --- |
| Cc1cccc(NC(=O)c2cc3c(=O)n4ccccc4nc3n(CC(C)C)c2=N)c1 |  | 4.83% (inactive) | 2.38% |  |
| Cc1ccc(C(=O)C2CCN(S(=O)(=O)c3ccccc3C(=O)O)CC2)cc1 |  | -9.15% (inactive) | 25.8% |  |
| CCOC(=O)C1=C(C)NC2=C(C(=O)c3ccccc32)C1c1cccc2ccccc12 (stereo not given) |  |  | -15.2% | 16.4 µM (active) |
| Cc1cc(C)cc(NC(=O)c2sc3nc4n(c(=O)c3c2C)CCC4)c1 |  |  | -23.1% | 18.4 µM (active) |
| Cc1ccc(-n2nc3c(=O)n(CC(=O)NCCCc4ccccc4)nc(C)c3c2C)cc1 |  |  | 21% | 18.4 µM (active) |
| COCCNc1nc(-c2ccccc2)nc2ccccc12 |  | 3.19% (inactive) | -1.08% |  |
| CC(=O)NCC(=O)N(Cc1ccco1)C1(C(=O)NC2CCCC2)CCCCC1 |  | 1.93% (inactive) | 17.4% |  |
| O=C1CCCN1CCCNS(=O)(=O)c1ccc(F)c(F)c1 |  | -21.9% (inactive) | 3.84% |  |
| O=C(O)c1cccc(Nc2ncnc3ccc(Br)cc23)c1 |  | -2.57% (inactive) | -2.61% |  |
| COc1ccc(NC(=S)Nc2ccccc2)cc1 |  |  | 1.43% and -1.32% | inactive |
| NC(=O)N/N=C/CCc1ccccc1 |  | 1.59% (inactive) | 7.84% |  |
| COc1ccc2c(C)cc(N3CCCCCC3)nc2c1 |  | 28.5% (inactive) | 23.5% |  |
| COc1cc2c(cc1OC)C(c1ccc3c(c1)OCO3)C1=C(CC(C)(C)CC1=O)N2 (stereo not given) |  | -20.1% (inactive) | -17.2% |  |
| O=C1c2cccc3cccc(c23)C(=O)N1Nc1ccccc1 |  | -24.6% (inactive) | 13.9% |  |
| Cc1ccc2nc(/C(C#N)=C/c3ccccc3C(=O)O)[nH]c2c1 | inactive |  |  |  |
| CCCN(CC(=O)Nc1ccccc1OC)C(=O)CCC(=O)c1ccc(F)cc1 |  |  | -6.3% | 0.82 µM (active) |
| O=C(CSc1ncnc2c1nnn2Cc1ccccc1)NC1CCCCC1 |  | -3.24% (inactive) | -19.4% |  |
| COc1ccc(F)cc1S(=O)(=O)Nc1cccc(C(=O)O)c1 |  | -6.3% (inactive) |  |  |
| CCOc1ccccc1CN1CCNC(=O)C1CC(=O)NCCN1CCOC1=O (stereo not given) |  |  | 19.4% | 2.31 µM (active) |
| CCOC(=O)c1c(C)[nH]c(C(=O)COC(=O)c2oc3ccc(OC)cc3c2C)c1C |  | 6.95% (inactive) | -6.84% |  |
| CCOC(=O)N1CCN(C(=O)CCc2cc(OC)c(OC)c(OC)c2)CC1 |  | 19.9% (inactive) | 18.4% |  |
| O=C(CSc1nnc(-c2ccccc2F)o1)N1CCCC1 |  |  | 22.6% | 23.1 µM (active) |
| Cc1cc2ccccn2c1C(C[N+](=O)[O-])c1ccc(N(C)C)cc1 (stereo not given) |  | 7.67% (inactive) | 12.9% |  |

| SMILES | outcome | lipid storage change, negative = inhibition | cell number change | Potency |
| --- | --- | --- | --- | --- |
| CCCN(CCC)S(=O)(=O)c1cc(CN2C(=O)c3cccnc3C2=O)ccc1OC |  | 24.4% (inactive) | 9.22% |  |
| O=C(NCC1CC1)c1onc(CSc2nc3ccccc3[nH]2)c1C(=O)NCC1CC1 |  |  | -10.5% | 11.6 µM (active) |
| CCCn1c(C(O)c2ccc(OC)cc2)nc2ccccc21 (stereo not given) |  | 0.274% (inactive) | 0.04% |  |
| Cc1cccn2c(CN(C)CC3Cc4ccccc4O3)c(C(=O)N3CCCCC3)nc12 (stereo not given) |  | 6.24% (inactive) | -1.06% |  |
| CCN(C(=O)CN1CCN(c2cccc(Cl)c2)CC1)c1c(N)n(Cc2ccccc2)c(=O)[nH]c1=O |  | 8.94% (inactive) | -10% |  |
| O=C(O)CCc1ccc(-c2cccs2)n1NC(=O)c1ccc(O)cc1 |  | 10.7% (inactive) | 6.61% |  |
| Cc1ccc(NC(=O)c2sc3nc(N4CCOCC4)c4c(c3c2N)CC(C)(C)OC4)cc1 | inactive |  |  |  |
| COCc1ccc(C(=O)N(C)C2CCCN(Cc3ccccc3F)C2)o1 (stereo not given) |  | -23% (inactive) | -1.36% |  |
| Cc1cc(C)cc(NC(=O)CSc2ccc(-c3ccccn3)nn2)c1 |  | -5.08% (inactive) | 2.31% |  |
| Cc1cc(C)cc(C(=O)N2CC(C)OC(C)C2)c1 (stereo not given) | inactive |  | 20.2% |  |
| CCCCn1nc(NS(=O)(=O)c2cccc3nonc23)c2cc3cccc(C)c3nc21 |  | -12.1% (inactive) |  |  |
| O=C(OC(C(=O)Nc1ccc(Cl)cc1C(F)(F)F)c1ccccc1)C1=COCCO1 (stereo not given) |  | 6% (inactive) | -1.65% |  |
| c1ccc(-c2csc3ncnc(N4CCOCC4)c23)cc1 | inactive |  | -6.12% |  |
| CCOc1cc(/C=C2\SC(=N)N(c3nonc3N)C2=O)ccc1OCC(N)=O |  | -17.3% (inactive) | 1.49% |  |
| CCCN1CCC(N2CCCC(C(=O)O)C2)CC1 (stereo not given) |  | 4% (inactive) | 9.47% |  |
| Cc1ccccc1-n1nc2c(c1NC(=O)c1cccs1)CS(=O)(=O)C2 | inactive |  |  |  |
| Cc1cc(C)c(S(=O)(=O)N(C)c2ccccc2)c(C)c1 |  | 7.23% (inactive) | -0.745% |  |
| O=C(O)CSc1nnc(-c2cccnc2)n1Cc1ccccc1 |  | 7.76% (inactive) | 0.309% |  |
| CN(CC(O)COc1ccc2ccccc2c1)C1CCCCC1 (stereo not given) |  | -12.6% (inactive) | -0.529% |  |
| CCCOc1ccc(/C=C/C(=O)N2CCN(c3ccccn3)CC2)cc1 |  | 19.3% (inactive) | -20.8% |  |
| O=C(Nc1ccc(Cl)cc1)C1CCCN(c2ncnc3c2nc2n3CCCCC2)C1 (stereo not given) |  | -22.9% (inactive) | -19.1% |  |
| Cc1ccc(NC(=O)CN2CCN(Cc3ccccc3)CC2)cc1 |  | 5.7% (inactive) |  |  |
| CC1CC(C)CN(CCCNC(=O)C2CCCN(c3nnc(N4CCCC4=O)s3)C2)C1 (stereo not given) |  | -2.92% (inactive) | 2.76% |  |

| SMILES | outcome | lipid storage change, negative = inhibition | cell number change | Potency |
| --- | --- | --- | --- | --- |
| Cc1sc2ncnc(N=Nc3c(O)[nH]c4ccccc34)c2c1C |  |  | -22% | 20.6 µM (active) |
| CCOc1ccc(C(=O)OCC(=O)N2CCCC2)cc1OCC | inactive |  | -21% |  |
| CCCCC[C@]12Cc3cc(OC)c(OC)cc3C(O1)c1c(cc(C)n(-c3ccccc3)c1=O)O2 |  | -5.41% [at 9.22 µM] (inactive) | -8.82% |  |
| CCOc1ccc2oc(C(=O)OCC(=O)NC3CCCCC3)c(C)c2c1 |  | -2.63% (inactive) | -21.4% |  |
| COC(=O)c1ccc(COc2ccccc2/C=N/NS(=O)(=O)c2ccccc2)cc1 |  | -8.74% (inactive) | -14.9% |  |
| N#Cc1ccc2c(c1)nc1ccccn12 | inactive |  | 11.1% |  |
| CCCOC(=O)CCCC[C@H]1SC[C@@H](NC(=O)OC)[C@H]1NC(=O)OC |  | 3.15% (inactive) | 5.48% |  |
| O=C(CCc1nc2ccccc2c(=O)[nH]1)NCCN1C(=O)S/C(=C\c2ccc(Cl)cc2Cl)C1=O |  | -29.4% (inactive) | 1.43% |  |
| CCC(C)NC(=O)CSc1nc2ccccc2c(=O)n1CCCN1CCCCC1 (stereo not given) |  | 24.2% (inactive) | -2.07% |  |
| CN1C(=S)SC(C)(NO)C1(C)C (stereo not given) |  |  | -11.6% | 5.17 µM (active) |
| O=C1c2ccccc2C(=O)N1CCCOc1ccccc1 |  | 28.1% (inactive) | -1.01% |  |
| Cc1ccsc1C(=O)N(C)CC(=O)Nc1ccccc1Br |  | 15.6% [at 0.0737 µM] (inactive) |  |  |
| COCCCNC(=O)c1cc(OC)c(OC)c(OC)c1 |  |  | -1.92% | 16.4 µM (active) |
| Cc1ccc(CN2CCN(C(=O)c3ccco3)CC2)cc1 |  | -4.76% (inactive) | 11.8% |  |
| O=C1NC(=S)S/C1=C\C=C\c1ccc([N+](=O)[O-])o1 |  |  | -18.3% | 6.51 µM (active) |
| Cc1cccc(OCC(=O)Nc2ccc3c(c2)nc(CCN2CCCCC2)n3C)c1 | inactive |  |  |  |
| COC(=O)CCC(=O)Nc1ccc(Br)cc1 |  | -11.3% (inactive) | -3.41% |  |
| COc1ccc(NC(=O)C2=CC(c3ccc(C)cc3)=NS(=O)(=O)N2C)cc1 |  |  | 4.61% | 5.17 µM (active) |
| COc1cc2[nH]c(=O)n(Cc3ccc(C(=O)NC4CCCC4)cc3)c(=O)c2cc1OC | inactive |  |  |  |
| O=C(N/N=C/c1ccc([N+](=O)[O-])o1)C(=O)Nc1ccc(C(=O)O)cc1 |  | 13.1% (inactive) | 8.32% |  |
| O=c1c(Cl)c(NCc2ccc(F)cc2Cl)cnn1C12CC3CC(CC(C3)C1)C2 |  | 1.12% (inactive) | -5.4% |  |
